The structures appear in SMILES notation. Values without a mark were called inactive. Results filed as inconclusive are left out. The source made the active and inactive calls. Unless noted, calls follow the shape of the dose curve; as a rule, active = well fitted curve in the direction sought with a large enough effect in the repeat runs; inconclusive = weak or mixed curves; inactive = no such curve, though single readings can be large; an effect the other way counts as inactive or inconclusive.

A short description of assay [1]: qHTS assay to identify small molecule HDAC inhibitors - cell viability counter screen (AID 1259365). Also: series mostly up to about 92 µM; nearly all actives have a fitted effect of over 50% in size. The method in brief:
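CellTiter-Glo luminescence (30 min, room temperature) reported viability after a 2 h compound exposure at 37 C. Cells: wild-type HCT-116, 1,500 per well, seeded the night before.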

A short description of assay [2]: qHTS assay to identify small molecule agonists of the sonic hedgehog signaling (Shh) pathway - cell viability counter screen (AID 1259366). Also: nearly all actives have a fitted effect of over 50% in size. The method, boiled down: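 Cytotoxicity counter screen: CellTiter-Fluor reagent added after 23 h compound exposure, then 1 h at 37C and fluorescence read. Cells were 3T3 Gli1-Luc, seeded 2,000 per well and dosed 4 h post-plating.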
Background: In qHTS, concentration-response curves come from the screen itself.

Assay [3] can be described thus: qHTS assay to identify small molecule antagonists of the sonic hedgehog signaling (Shh) pathway - cell viability counter screen (AID 1259367). Also: nearly all actives have a fitted effect of over 55% in size. The method in brief:
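Cytotoxicity was assessed in parallel with Shh reporter activity by measuring live-cell protease fluorescence (CellTiter-Fluor) in NIH/3T3 cells stably carrying Gli1-Luc, treated with compound under conditioned medium stimulation for 23 hr plus 1 hr reagent incubation.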

Assay [4] can be described thus: qHTS assay to identify small molecule agonists of the sonic hedgehog signaling (Shh) pathway (AID 1259368; calls by dose curve;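 also: NIH/3T3-derived 3T3Gli1-Luc cells carrying a stable Gli1-driven firefly luciferase reporter; series mostly up to about 92 µM; nearly all actives have a fitted effect of over 15% in size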). The method in brief: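 Stable NIH/3T3 Gli1-Luc reporter clone; 24 hr cpd exposure after a 4 hr settling period; luminescence endpoint.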
Assay [5] in a line: qHTS assay to identify small molecule antagonists of the sonic hedgehog signaling (Shh) pathway (AID 1259369; calls by dose curve; also: nearly all actives have a fitted effect of over 45% in size; also: potency is read from the fitted curve at half-maximal effect). The method in brief:
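Gli1 transcriptional reporter (firefly Luc) in NIH/3T3 background, conditioned-medium activated. 24hr exposure, luminescence endpoint.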

Assay [6] has as its target Estrogen receptor beta (Homo sapiens) (UniProt Q92731). The assay can be described thus: qHTS assay to identify small molecule agonists of the estrogen receptor beta (ER-beta) signaling pathway (AID 1259377; active = well fitted activation curve with a large enough effect in the signal ratio in the repeat runs, not every such curve was filed as active; the % refers to the signal ratio). The method, boiled down: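 Ratiometric beta-lactamase FRET read-out came after 2 h substrate loading at room temperature. It followed 16 h compound treatment at 37C of GripTite HEK293T cells carrying a UAS-bla reporter, plated in 2% charcoal-stripped FBS medium.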

Assay [7] shares this target. The assay can be described thus: qHTS assay to identify small molecule antagonists of the estrogen receptor beta (ER-beta) signaling pathway (AID 1259378; active = well fitted inhibition curve with a large enough effect in the signal ratio in the repeat runs, not every such curve was filed as active; the % refers to the signal ratio). The method, boiled down: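 ER-beta-UAS-bla HEK293T (GripTite) cells in 2% charcoal-stripped FBS medium were preincubated 6 hr at 37C, dosed with compound, then stimulated with 1 nM E2 (final) for 16 hr; beta-lactamase reporter read by B/G FRET fluorescence after 2 hr substrate loading.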

A short description of assay [8]: qHTS assay to identify small molecule agonists of the androgen receptor (AR) signaling pathway in the presence of an antagonist - cell viability counter screen (AID 1259379).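 Also: MDA-kb2 human breast cancer cells carrying an MMTV luciferase reporter; series mostly up to about 92 µM; nearly all actives have a fitted effect of over 25% in size.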 The method in brief: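 Counter screen for cell viability run in parallel with the AR agonist-mode luciferase assay. MDA-kb2 cells were co-treated with nilutamide (3.0uM final) and compounds, then incubated 16 hr at 37C, and CellTiter-Fluor fluorescence was measured.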

The nature of assay [9]: qHTS assay to identify small molecule agonists of the estrogen receptor beta (ER-beta) signaling pathway - cell viability counter screen (AID 1259380). Also: nearly all actives have a fitted effect of over 30% in size. The method in brief: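 In this qHTS counter screen, HEK293T cells carrying an ER-beta/UAS beta-lactamase reporter, grown in 2% charcoal-stripped FBS, received compound for 16 hr; ATP-based CellTiter-Glo luminescence was then read after 30 min at room temperature.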
% is scaled to controls: 0 for no effect and ±100 for the full control effect.

Sequence of Estrogen receptor beta (Homo sapiens) (Q92731 whole entry, looked up): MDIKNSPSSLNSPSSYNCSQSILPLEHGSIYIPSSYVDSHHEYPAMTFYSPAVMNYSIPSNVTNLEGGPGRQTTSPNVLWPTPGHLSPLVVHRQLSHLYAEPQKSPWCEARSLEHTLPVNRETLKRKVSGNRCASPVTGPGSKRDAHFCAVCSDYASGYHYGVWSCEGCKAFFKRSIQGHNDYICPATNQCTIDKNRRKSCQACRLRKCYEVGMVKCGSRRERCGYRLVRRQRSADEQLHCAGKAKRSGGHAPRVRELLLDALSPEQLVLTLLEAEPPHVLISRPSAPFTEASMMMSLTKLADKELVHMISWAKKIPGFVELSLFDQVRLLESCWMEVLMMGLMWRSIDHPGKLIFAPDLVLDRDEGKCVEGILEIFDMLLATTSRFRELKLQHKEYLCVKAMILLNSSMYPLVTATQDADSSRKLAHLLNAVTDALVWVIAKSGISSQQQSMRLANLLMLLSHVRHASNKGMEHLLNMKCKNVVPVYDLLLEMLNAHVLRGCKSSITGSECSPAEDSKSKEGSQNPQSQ

In the case of `CCN1CN(CC)CN(CC)C1`, the result in [1], in assay [4], in assay [7] and in assay [9] was inactive. The Potency result in assay [2], in assay [3], in assay [5], in assay [6] and in assay [8] was “inactive” in each case.

With `O=S(=O)(O)c1cc(O)ccc1O`, the outcome in assay [1], in [4], in assay [7] and in assay [9] was inactive. The Potency result in assay [2], in assay [3], in assay [5], in [6] and in assay [8] was “inactive” in each case.

For the molecule `CC(=O)OCCCc1ccccc1`, the molecule was classed as inactive in assay [1], in assay [4], in assay [7] and in assay [9]. Besides, the Potency entry in assay [2], in assay [3], in [5], in assay [6] and in assay [8] was “inactive” in each case.

On to `NS(=O)(=O)c1cc2c(cc1Cl)NC(CC1CCCC1)NS2(=O)=O` (stereo not drawn), for which the call in assay [1], in [4], in assay [7] and in assay [9] was inactive. Also, the Potency result in [2], in [3], in assay [5], in [6] and in assay [8] was “inactive” each time.

Take `COc1ccc(OC)c(NC(=O)CC(C)=O)c1`: the molecule was called inactive in assay [1], in [4], in assay [7] and in assay [9]. In addition, the Potency result in [2], in assay [3], in [5], in assay [6] and in assay [8] was “inactive” throughout.

Turning to `Nc1cc(S(=O)(=O)O)ccc1S(=O)(=O)O`, the molecule was classed as inactive in assay [1], in assay [4], in assay [7] and in [9]. Further, the Potency result in [2], in assay [3], in assay [5], in assay [6] and in [8] was “inactive” each time.

`C[C@@H]1C[C@H]2[C@@H]3C[C@H](F)C4=CC(=O)C=C[C@]4(C)[C@@]3(F)[C@@H](O)C[C@]2(C)[C@@]1(O)C(=O)CO`: the molecule was classed as inactive in assay [1], in [4], in [7] and in [9]. For the same molecule, the Potency entry in [2], in assay [3], in assay [6] and in assay [8] was “inactive” in each case. Moreover, the Potency in assay [5] is 668 nM (active).

`NS(=O)(=O)c1ccc(Cl)c(S(N)(=O)=O)c1`: the call in assay [1], in assay [4] and in assay [7] was inactive. For the same molecule, the Potency result in assay [2], in [3], in [5], in [6] and in [8] was “inactive” throughout.

As for `N#CCCOCCOCCC#N`, the outcome in assay [1], in [4], in assay [7] and in assay [9] was inactive. Moreover, the Potency result in assay [2], in assay [3], in assay [5], in assay [6] and in assay [8] was “inactive” in each case.

Take `CO[Si](CCCCl)(OC)OC`: the outcome in assay [1], in assay [4], in assay [7] and in [9] was inactive. Also, the Potency entry in assay [2], in assay [3], in assay [5], in [6] and in [8] was “inactive” throughout.

As to `O=[Si]=O`, the molecule was called inactive in assay [1], in assay [4] and in assay [7]. In addition, the Potency result in [2], in [3], in assay [5], in assay [6] and in [8] was “inactive” each time.

With `CC(C)(CO)[C@@H](O)C(=O)NCCCO`, the molecule was classed as inactive in assay [1], in assay [4], in assay [7] and in assay [9]. Moreover, the Potency entry in [2], in assay [3], in assay [5], in assay [6] and in [8] was “inactive” throughout.

As to `O=c1[nH]c(=O)c2[nH]c(=O)[nH]c2[nH]1`, the activity change, negative = cytotoxicity is 0.314% [at 8.39 µM] in [1], -1.23% [at 8.39 µM] in assay [8] and 0.228% [at 8.39 µM] in assay [9]. The viability change, negative = cytotoxic in [2] is -3.05% [at 8.39 µM]; in assay [3] it was 0.704% [at 8.39 µM]. The activity change in assay [4] was 0.435% [at 8.39 µM]. In [5], the activity change, negative = inhibition is 16.8% [at 8.39 µM]. Besides, the activation in assay [6] was -1.14% [at 8.39 µM]. In assay [7], the activity, negative = inhibition is 11.9% [at 8.39 µM].

Turning to `NC(=O)NNC(N)=O`, the result in assay [1], in [4], in [7] and in assay [9] was inactive. The Potency result in assay [2], in assay [3], in assay [5], in assay [6] and in [8] was “inactive” each time.

With `CCCCCCCCCCCCC1CO1` (stereo not drawn), the call in assay [1], in assay [4], in assay [7] and in [9] was inactive. In addition, the Potency result in assay [2], in [3], in [5], in assay [6] and in assay [8] was “inactive” each time.

In the case of `C=COCCOCCOC=C`, the result in assay [1], in assay [4], in assay [7] and in assay [9] was inactive. The Potency result in assay [2], in assay [3], in assay [5], in assay [6] and in assay [8] was “inactive” throughout.

In the case of `CC(=O)Nc1ccc(C)cc1`, the result in assay [1], in assay [4], in assay [7] and in [9] was inactive. Besides, the Potency entry in assay [2], in assay [3], in assay [5], in assay [6] and in [8] was “inactive” each time.

Turning to `CC(C)(C)NCCO`, the molecule was called inactive in assay [1], in assay [4] and in assay [7]. The Potency entry in [2], in assay [3], in [5], in assay [6] and in [8] was “inactive” each time.

For `COC(=O)CCC(=O)O`, the call in assay [1], in assay [4], in assay [7] and in assay [9] was inactive. The Potency entry in assay [2], in [3], in [5], in assay [6] and in assay [8] was “inactive” in each case.

Consider `COC(/C=C(\C)CCC=C(C)C)OC`, for which the result in assay [1], in assay [4], in assay [7] and in assay [9] was inactive. Moreover, the Potency entry in assay [2], in assay [3], in assay [5], in assay [6] and in assay [8] was “inactive” throughout.

Regarding `SCCSCCS`, the molecule was classed as inactive in [1], in assay [4] and in assay [7]. For the same molecule, the Potency result in [2], in assay [3], in assay [5], in assay [6] and in assay [8] was “inactive” each time.

As to `CCCCCC(=O)OCC`, the molecule was classed as inactive in assay [1], in [4], in assay [7] and in assay [9]. Moreover, the Potency entry in assay [2], in [3], in [5], in assay [6] and in assay [8] was “inactive” each time.

In the case of `CC1(N)CCC(C(C)(C)N)CC1` (stereo not drawn), the result in assay [1], in assay [4], in assay [7] and in assay [9] was inactive. The Potency entry in assay [2], in [3], in assay [5], in [6] and in assay [8] was “inactive” throughout.

For the molecule `CCCCC(CC)COC(=O)c1ccccc1` (stereo not drawn), the molecule was classed as inactive in assay [1], in [4] and in assay [7]. The Potency entry in assay [2], in [3], in assay [5], in assay [6] and in assay [8] was “inactive” in each case.

For the molecule `CC(C)CCC(=O)CCC(C)C`, the result in [1], in [4] and in assay [7] was inactive. For the same molecule, the Potency result in assay [2], in assay [3], in assay [5], in assay [6] and in assay [8] was “inactive” in each case.

Regarding `CC(C)(C)c1ccc(C=O)cc1`, the outcome in assay [1], in [4], in assay [7] and in [9] was inactive. The Potency entry in assay [2], in assay [3], in assay [5], in assay [6] and in assay [8] was “inactive” in each case.

The values are drawn from PubChem BioAssay (Tox21).
